Pf apPOL inh – Pf-apPOL DNA polymerase inhibition | Recombinant Pf-apPOL, molecular beacon fluorescence, 1.5 h | inhibition, % at 10 µM | actives 0.25% (n = 210,000)
mHTT-CaM PPI inh – inhibitors of human mutant huntingtin-calmodulin interaction. P42858. actives 3.6% (n = 190,000). AlphaScreen His-mHTT/GST-CaM binding, luminescence. inhibition, % at 15 µM;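 further: 0% = both proteins with DMSO and 100% = one protein alone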
Target sequence (P42858 whole entry, looked up, stated change not applied): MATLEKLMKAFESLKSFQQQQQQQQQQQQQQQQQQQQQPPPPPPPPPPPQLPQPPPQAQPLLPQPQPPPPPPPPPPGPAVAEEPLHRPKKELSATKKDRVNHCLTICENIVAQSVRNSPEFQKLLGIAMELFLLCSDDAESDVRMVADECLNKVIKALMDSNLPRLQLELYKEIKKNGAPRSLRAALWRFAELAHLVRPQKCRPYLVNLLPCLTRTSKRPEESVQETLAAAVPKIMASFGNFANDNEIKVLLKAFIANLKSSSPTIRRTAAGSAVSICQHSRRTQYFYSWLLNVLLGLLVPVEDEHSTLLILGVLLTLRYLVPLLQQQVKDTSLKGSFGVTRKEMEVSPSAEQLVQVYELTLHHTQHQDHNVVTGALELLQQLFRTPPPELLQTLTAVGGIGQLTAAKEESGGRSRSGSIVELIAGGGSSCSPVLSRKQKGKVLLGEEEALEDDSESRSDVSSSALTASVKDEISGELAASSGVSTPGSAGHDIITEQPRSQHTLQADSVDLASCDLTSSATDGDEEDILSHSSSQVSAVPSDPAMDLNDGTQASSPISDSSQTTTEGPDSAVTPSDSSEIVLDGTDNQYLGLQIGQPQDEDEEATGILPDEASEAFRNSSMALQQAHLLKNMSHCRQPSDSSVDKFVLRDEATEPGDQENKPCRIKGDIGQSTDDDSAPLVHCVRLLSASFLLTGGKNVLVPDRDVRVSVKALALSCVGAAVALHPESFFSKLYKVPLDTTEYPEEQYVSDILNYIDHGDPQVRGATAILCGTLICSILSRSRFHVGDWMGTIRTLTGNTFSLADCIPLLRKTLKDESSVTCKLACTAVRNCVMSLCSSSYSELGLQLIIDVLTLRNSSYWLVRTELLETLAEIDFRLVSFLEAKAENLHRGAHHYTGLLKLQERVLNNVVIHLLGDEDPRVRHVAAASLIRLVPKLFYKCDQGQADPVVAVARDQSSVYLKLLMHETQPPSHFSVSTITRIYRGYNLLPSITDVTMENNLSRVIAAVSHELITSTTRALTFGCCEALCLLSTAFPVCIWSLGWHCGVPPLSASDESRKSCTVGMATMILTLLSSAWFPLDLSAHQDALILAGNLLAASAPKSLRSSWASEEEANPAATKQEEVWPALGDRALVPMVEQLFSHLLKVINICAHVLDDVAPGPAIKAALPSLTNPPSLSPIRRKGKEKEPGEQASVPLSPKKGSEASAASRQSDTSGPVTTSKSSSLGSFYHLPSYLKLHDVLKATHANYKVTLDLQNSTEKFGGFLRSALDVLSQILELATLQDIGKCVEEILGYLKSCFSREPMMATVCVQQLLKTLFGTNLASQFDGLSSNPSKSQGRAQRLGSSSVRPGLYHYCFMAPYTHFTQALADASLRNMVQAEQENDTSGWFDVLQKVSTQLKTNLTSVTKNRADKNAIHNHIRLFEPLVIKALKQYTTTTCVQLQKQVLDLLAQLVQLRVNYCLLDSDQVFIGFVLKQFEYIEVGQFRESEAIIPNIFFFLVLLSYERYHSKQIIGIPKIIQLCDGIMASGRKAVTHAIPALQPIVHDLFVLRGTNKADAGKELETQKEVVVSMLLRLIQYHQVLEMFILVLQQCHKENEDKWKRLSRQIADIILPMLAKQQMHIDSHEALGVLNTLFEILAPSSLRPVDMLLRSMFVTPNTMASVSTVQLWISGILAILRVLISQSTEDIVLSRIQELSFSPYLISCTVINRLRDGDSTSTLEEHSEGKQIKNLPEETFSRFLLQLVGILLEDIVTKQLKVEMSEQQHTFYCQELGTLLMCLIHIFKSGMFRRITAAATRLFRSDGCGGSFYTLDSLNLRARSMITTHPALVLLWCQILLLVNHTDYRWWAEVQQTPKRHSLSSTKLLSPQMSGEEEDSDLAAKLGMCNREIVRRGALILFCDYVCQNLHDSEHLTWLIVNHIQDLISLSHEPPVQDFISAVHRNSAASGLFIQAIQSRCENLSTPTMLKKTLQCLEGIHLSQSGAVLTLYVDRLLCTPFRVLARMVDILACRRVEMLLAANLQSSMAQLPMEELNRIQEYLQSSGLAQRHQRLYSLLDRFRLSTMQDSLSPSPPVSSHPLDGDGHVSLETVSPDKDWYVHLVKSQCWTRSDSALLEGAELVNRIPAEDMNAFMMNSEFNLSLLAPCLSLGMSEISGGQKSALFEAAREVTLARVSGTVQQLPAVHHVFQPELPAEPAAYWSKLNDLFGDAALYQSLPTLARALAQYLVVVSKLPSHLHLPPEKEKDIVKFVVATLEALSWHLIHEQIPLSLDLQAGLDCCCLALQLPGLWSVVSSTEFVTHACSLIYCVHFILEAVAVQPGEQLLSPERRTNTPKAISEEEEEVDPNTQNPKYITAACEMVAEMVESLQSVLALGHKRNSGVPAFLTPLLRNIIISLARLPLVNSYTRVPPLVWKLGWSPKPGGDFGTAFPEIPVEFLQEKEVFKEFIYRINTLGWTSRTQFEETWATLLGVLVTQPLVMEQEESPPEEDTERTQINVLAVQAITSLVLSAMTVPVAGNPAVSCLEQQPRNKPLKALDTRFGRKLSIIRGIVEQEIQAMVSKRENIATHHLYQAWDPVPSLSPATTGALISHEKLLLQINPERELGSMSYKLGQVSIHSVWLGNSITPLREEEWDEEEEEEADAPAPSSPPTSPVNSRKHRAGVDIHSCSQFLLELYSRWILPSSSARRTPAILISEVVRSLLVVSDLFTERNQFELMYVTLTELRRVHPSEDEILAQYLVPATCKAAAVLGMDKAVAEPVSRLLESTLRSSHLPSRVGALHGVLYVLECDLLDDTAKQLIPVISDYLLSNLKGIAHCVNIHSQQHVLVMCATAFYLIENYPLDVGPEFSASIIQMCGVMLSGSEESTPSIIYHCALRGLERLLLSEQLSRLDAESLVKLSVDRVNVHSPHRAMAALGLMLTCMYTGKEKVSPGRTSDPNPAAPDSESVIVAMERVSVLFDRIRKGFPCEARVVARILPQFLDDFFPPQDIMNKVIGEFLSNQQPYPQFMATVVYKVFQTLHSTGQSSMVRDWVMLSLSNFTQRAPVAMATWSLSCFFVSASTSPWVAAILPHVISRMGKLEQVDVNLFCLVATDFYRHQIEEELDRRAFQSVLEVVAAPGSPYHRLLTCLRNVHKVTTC
Numbers without * were called inactive; . = no result given. In the library only some 3.6% were active in any assay of this set; here they are far more common. No stated cut-off is given here; in the data, active means inhibition above about 50%; inactive means the rest.

SMILES	Pf apPOL inh	mHTT-CaM PPI inh
COc1cccc(C2CC(c3ccccc3Cl)Nc3nc(N)nn32)c1 (configuration not stated)	-3	30
O=[N+]([O-])c1cc(C=Nc2ccc(Cl)cc2)ccc1Cl	2	19
O=C(Nc1ccc(Cl)cc1)N1CCCC1c1cccc(F)c1 (configuration not stated)	-3	-17
COc1ccc(C2=NN3C(C2)c2cccc(OC)c2OC32CCCCC2)cc1 (configuration not stated)	-20	50
O=C(Cn1c(=O)[nH]c2ccccc2c1=O)NCCn1nc(-c2ccco2)ccc1=O	-3	-5
O=C(Nc1ccccc1F)N1CC2CCCN2c2ccccc21 (configuration not stated)	-4	24
CC1=NN(C(=O)CCc2ccccc2)C(O)(c2ccc(Br)cc2)C1 (configuration not stated)	1	54*
COc1ccc(O)c(/C=C2\C(=O)Nc3ccc(Br)cc32)c1	-7	91*
O=C(Nc1cccnc1)c1sc2cc(F)ccc2c1Cl	-1	1
CCc1ccc(C=C2Oc3c(ccc(O)c3CN(CCOC)CCOC)C2=O)cc1	-76	10
COCCn1c(=N)c(S(=O)(=O)c2ccc(Cl)cc2)cc2c(=O)n3ccccc3nc21	-2	0
COc1ccc(OCC2c3cc(OC)c(OC)cc3CCN2C(=O)c2c(F)cccc2F)cc1 (configuration not stated)	82*	30
COCn1c(COc2cc(C)ccc2C(C)C)nc2ccccc21	-4	-23
O=C(Nc1nccs1)c1ccc(NC(=O)c2ccccc2-c2ccccc2C(=O)O)cc1	-1	84*
Cc1ccc(-c2nc(C)c(C(=O)N3CCC(CC(=O)NC4CC4)CC3)s2)cc1	5	-4
Cc1ccc(/C=C2\C(=O)Nc3ccc(Br)cc32)o1	0	75*
COc1ccc(Br)cc1C=C1Oc2cc(OCC(=O)O)ccc2C1=O	34	5
COCn1nnc(-c2ccccn2)n1	.	-8
O=C1Nc2ccc(Br)cc2/C1=C/c1cccc(Cl)c1	3	40
O=C(Cc1cccs1)N1CCCCC1c1nncn1CC1CC1 (configuration not stated)	3	-6
Cc1ccc(-c2nc(C(=O)NCc3ccc(F)cc3)cs2)n1C	-5	85*
Cn1cnnc1SCC(=O)c1cccs1	98*	-5
COc1ccc(Cl)cc1NC(=O)C(=O)NCc1cccnc1	-8	3
O=C(/C=C/c1ccc(-c2ccccc2[N+](=O)[O-])o1)c1cc2ccccc2o1	11	77*
O=C(Nc1nc2c(s1)CN(C(=O)c1cc(C3CC3)on1)CC2)c1ccco1	-2	-10
SMILES	Pf apPOL inh	mHTT-CaM PPI inh
COc1c(Cl)cnn(-c2ccccc2)c1=O	-4	-2
Cc1cc(NS(=O)(=O)c2ccc(NC(=O)c3ccc(Cl)s3)cc2)no1	-34	-8
Cc1cc(C)c2sc(N(CCN(C)C)C(=O)c3ccccc3[N+](=O)[O-])nc2c1	6	84*
CC1CN(C(=O)Nc2ccccc2Cl)c2ccccc2O1 (configuration not stated)	-7	-40
COc1ccc(NC(=O)N2CC=C(c3cn(C(C)C)c4ncccc34)CC2)cc1	-6	12
O=C1OCCN1C(=O)[C@H]1[C@H](c2ccc([N+](=O)[O-])cc2)C(c2ccc(F)cc2)=NN1c1ccc(Br)cc1	-6	65*
O=C(NCC1(O)CCOc2ccccc21)c1cc(=O)c2ccccc2o1 (configuration not stated)	2	1
CCC(=O)NC(c1ccc(C)cc1)c1ccc2cccnc2c1O (configuration not stated)	0	100*
COc1cccc(CN2CCc3nc(N4CCC(C)CC4)ncc3C2)c1OC	-3	23
COc1cc([N+](=O)[O-])cc(CN2CCN(Cc3ccccc3)CC2)c1O	1	1
CSc1nc(N)nc(SCc2ccc(Cl)c(Cl)c2)c1C#N	0	74*
CCCCCCN1C[C@@H](n2cc(-c3ccc(F)cc3)nn2)[C@H](O)C[C@@H]1c1ccc(OC)cc1	-7	4
COc1ccccc1NC1=CC(=NS(=O)(=O)c2ccc(C)cc2C)c2ccccc2C1=O	-6	92*
COc1ccc(-c2c(C)[nH]n3c(=O)cc(-c4ccccc4)nc23)cc1	2	73*
CC(CN1CCC(C(=O)N2CCCC2)CC1)c1ccccc1 (configuration not stated)	-7	3
O=C1c2ccccc2C(=O)c2c1cc(S(=O)(=O)c1ccccc1)c1nsnc21	1	40
Cc1ccc(C(=O)N2CCC(CCNS(=O)(=O)c3ccc(F)c(Cl)c3)CC2)cc1	0	62*
Cc1ccccc1CN1CCCN(c2ncccc2-c2nc(C(C)C)no2)CC1	-2	-66
O=C(NC(=O)N1CCN(c2ccc(C(F)(F)F)cc2[N+](=O)[O-])CC1)c1ccccc1Cl	-26	.

Screening results deposited in PubChem BioAssay by University of Kansas High Throughput Screening Laboratory.
